Source: paper PMC5540273 (PLoS ONE, 2017)

Test system: PRKD2
Conditions: concentration: 1 μM, replicates: in singlicate; n = 1
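Also: KINOMEscan kinase panel screen.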

| SMILES | %Inh [%] |
| --- | --- |
| Cc1ccc(-c2nc(Nc3ccncc3)c3ccccc3n2)s1 [GSK189015] | 14 |
| CC(C)c1cc(-c2ccc3c(N)n[nH]c3c2)nc(N)n1 [GSK2250882] | 0 |
| CC(=O)c1cccc(NC(=O)NC2CCN(c3ccnc(Nc4ccc(F)cc4)n3)C2)c1 (centres unmarked) [GSK1379710] | 10 |
| Cc1ccccc1Cn1ccn2c(=O)cc(N3CCOCC3)nc12 [GSK2269905] | 9 |
| CNc1nc(-c2ccc3c(N)n[nH]c3c2)cc(N2C[C@@H](C(=O)Nc3ccccc3)CC[C@H]2C)n1 [GSK2298859] | 20 |
| Fc1ccc(-c2nc[nH]c2-c2ccncc2)cc1 [SB-217360] | 0 |
| Cc1cccc2c(-c3ccncn3)c(-c3ccc(F)cc3)nn12 [GW515532] | 0 |
| COc1ccc(Nc2nccc(NCCNC(=O)Nc3cc(C)ccc3C)n2)cc1 [GSK1379899] | 0 |
| CS(=O)(=O)CCNCc1nc(-c2ccc3ncnc(Nc4ccc(OCc5ccccc5)c(Cl)c4)c3c2)cs1.Cl [GW582764] | 0 |
| NS(=O)(=O)c1cccc(N/C=C2\C(=O)Nc3ccc(S(=O)(=O)Cc4c(Cl)cccc4Cl)cc32)c1 [GSK398099] | 0 |
| CC(=O)c1c(C)c2cnc(Nc3ccn(C)n3)nc2n(C2CCCC2)c1=O | 0 |
| Cn1cncc1-c1cc2c(Nc3ccc(OCc4ccccc4)cc3)ncnc2cn1 [GW281179] | 2 |
| COc1ccc(CSc2nnc(-c3ccc4c(c3)CCO4)o2)cc1 | 31 |
| CN1c2ccc(-c3ccc(C(N)=O)cc3)cc2-c2[nH]ncc2S1(=O)=O | 80 |
| CC(C)c1ccc(O)cc1Nc1ccnc2ccc(C(F)(F)F)cc12 [GW482059] | 2 |
| O=C(Nc1n[nH]c2nc(-c3cccs3)c(Br)cc12)C1CCCC1 [SB-743341] | 0 |
| CS(=O)(=O)CCNCc1nc(-c2ccc3ncnc(Nc4ccc5c(cnn5Cc5ccccc5)c4)c3c2)cs1.Cl.Cl [GW569716] | 0 |
| Cl.Cl.Cl.N#Cc1ccc(CCNc2nccc(-c3cccc(CN4CCNCC4)c3)n2)cc1 [GSK2137462] | 13 |
| Fc1ccc(-c2nn3cccc(F)c3c2-c2ccncc2)cc1 [GW475620] | 60 |
| COc1ccc(CSc2nnc(-c3ccc4ncsc4c3)o2)cc1C(F)(F)F | 7 |
| Cc1ccc(NC(=O)Nc2ccccc2F)cc1-c1ccc(C(=O)Nc2ccncc2)cc1 [GSK1398477] | 4 |
| O=C1NC(=O)C(c2ccc(Cl)cc2)=C1Nc1cccc(Cl)c1 [SB-317651] | 0 |
| CNc1nc(-c2ccc3c(N)n[nH]c3c2)cc(N2C[C@@H](C(=O)NC3CCCCC3)OC[C@H]2C)n1 [GSK2375584] | 23 |
